# From PubChem BioAssay AID540364 (The Scripps Research Institute Molecular Screening Center, 2011)
# The campaign covered roughly 360,000 compounds. About 2,000 (0.56%) were called active.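 How the source made its calls: active means activation above the average of all compounds screened plus 3 SD, cutoff fixed separately per campaign (cut at about 7.5% in these data); inactive means the rest.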 Many of the other results were omitted from the sample, so actives are more common in it than they were.
# Experiment: FXN promoter activators, primary screen, cell-based, luciferase luminescence, HEK293 lucGAA850 (AID 540364);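 further: 0% = DMSO wells and 100% = 10 µM SAHA wells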
# Conditions: HEK293 lucGAA850 FXN promoter luciferase reporter, 24 h; at 6 µM; stronger effect = higher value
row,Compound,activation
1,O=C(c1cc2nc(-c3ccccc3)cc(-c3ccccc3)n2n1)N1CCC2(CC1)OCCO2,-0.55% (inactive)
2,NCC(O)c1ccc(O)cc1 (stereo not given),2.36% (inactive)
3,O=C1C2(Cl)C3(Cl)C4(Cl)C(Cl)(Cl)C5(Cl)C3(Cl)C1(Cl)C5(Cl)C24Cl (stereo not given),9.58% (active)
4,CC(=C1C(=O)c2ccccc2C1=O)N1CCN(CCN=Cc2c(O)n(C)c(=O)n(C)c2=O)CC1,1.17% (inactive)
5,COc1ccc(Br)cc1CNCCc1cccc(Cl)c1,-0.31% (inactive)
6,CCN(CC)P(=O)(Oc1cccc(C)c1)N(CC)CC,-1.37% (inactive)
7,CN1CCN(C(=O)COc2ccc(C(C)(C)C)cc2Br)CC1,-0.38% (inactive)
8,O=C(Nc1cccc(OC(=O)N2CCCCC2)c1)N1CCOCC1,-1.14% (inactive)
9,COc1ccc(-n2c(-c3ccccc3)nc3ccccc3c2=O)cc1,0.96% (inactive)
10,CC(C)(C)c1ccc(OC(=O)N2CCCCC2)cc1,8.59% (active)
